According to the supplement of paper PMC6555819:

Tested on: THRa:RXRa (NR concentration 90 nM, RXRa partner concentration 90 nM)
Test: PBM binding z-score (relative to random genomic background probes); higher = stronger binding; sequences stand for … in GC…GCGATTGACAGCGTAGAATGAAGG
Method in brief: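 Antibodies against each partner of ligand-free nuclear receptor dimers (one per run) detected binding on custom Agilent 4×180K protein-binding microarrays after 1 h incubation. The double-stranded probes had 34-nt variable regions carrying direct-repeat seeds, single-nucleotide variants, half-site ablations and random human genomic background sequences. Binding z-scores, from regression-normalized fluorescence, use the random background probes as reference.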

| Sequence | PBM binding z-score |
| --- | --- |
| CCTAACAGGCCAATCTGGGTCACTCAAGGCTTGA | 3.85 |
| CTCGAAAGGTCGTGCTCAGGTGAGTTTACCAAAC | 3.84 |
| CCAACTGGGGCAAGGTTACCATAACGCACAGCCA | 1.4 |
| TCTATTAGTTTATTAGGGCAACCGAAACAGCGGA | 1.54 |
| GCGACTGGGGCCTCAGCAGGTTACCATAACTTAA | 1.19 |
| TCGAGTACGTTAGGGGCATTCAGAATGGCGTCGA | 0.637 |
| CGTCCAAGGTCATAGGAGGTCGGTGAAGACAGAT | 4.77 |
| AGTCAAAGTTCATCTAGGTACCGTAAGATATGCT | 3.05 |
| CGTCAAAGTTCAACTAGGGTAACGTAAAGCACGC | 5.14 |
| TCGAGTAGCTTAGTCGGGGCATTCAGCCAACATA | -0.289 |
| GCATATAGGTGATACAAGGTGAAAGTCCGATTGT | 4.24 |
| CCTACTGGGCCATCAGGTCATAGATATCAACGTT | 3.09 |
| ATCTCTAGGTAACCAAGTTCCGTGAATGCCGAAC | 0.694 |
| CCTAGCAGGCCAATCAGGGTCACTCAAGGCTTGA | 4.68 |
| ATCTCTAGGTAACCCAGTTCAGTGAATGCCGAAC | 1.45 |
| CAAACTAGGTCACAGAGGTCAAAGCCCGTGCGTA | 4.82 |
| CAAACTAGGTCACGACAGGTCAAAGTCGAATGAC | 5.05 |
| CCTGCTAGGTCAATAGTCAGCTAAAGCAGCTCGC | 1.74 |
| GGAAGGAGGGCAAAGTTGATAGCATCTGTCGACG | 1.04 |
| TCATATAGGTACAGGTGAAAGTCGAACGATATGA | 0.566 |
| CGAACGAGGGCATCAGTTGATAGCAAATGCCGAT | 0.964 |
| AGAACGAGGGCAATGAGTTAATAGCACGGGTGGC | 0.999 |
